Test results published in PubChem BioAssay (NCATS).
Inconclusive results are not listed. A call without a number means that no potency is given here. Calls of active or inactive are those of the source. Unless noted, calls come from the whole dose curve; as a rule, active = well fitted curve in the direction sought with a large enough effect; inconclusive = small, poorly fitted or top-dose-only effect, or another doubt; inactive = no such curve, though single readings can be large; an effect the other way counts as inactive or inconclusive. Numbered stars: 1 amine (or outer) side, 2 acyl side, 3 side chain; on linkers, the order of the positions; unused ones are H or OH. Bridge positions count the residues as written; N and C are the ends. Square brackets hold non-standard residues; d marks the D form. Peptide text beside a SMILES is read from it. I, II: the chains in the order shown. Actinocin(9to1) = Cc1c2oc3c(C)ccc(C(=O)[*:1])c3nc-2c(C(=O)[*:2])c(N)c1=O; NMeV = CN[C@H](C(=O)O)C(C)C; Sar = CNCC(=O)O

What was measured:
[1] = Cellular Toxicity (caspase-3) Hek293 (AID 664);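 note: cells exposed to compound for 16 h at 37 °C before readout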
In short: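 Luminescent Caspase-Glo 3/7 readout (aminoluciferin release) in HEK293 cells after 16 h compound treatment, 37 °C. Normalization: DMSO = basal, 100 uM tamoxifen = 100% stimulation. Concentration-response fitted with standard Hill equation for AC50.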

[2] = Cellular Toxicity (caspase-3) N2a (AID 665); details: Potency: caspase-3 activation;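 note: compound exposure lasted 16 h at 37 °C before readout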; note: potency is the fitted concentration of half-maximal effect
In short: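 Luminescent Caspase-Glo 3/7 readout in N2a mouse neuroblastoma cells after 16 h compound exposure at 37 °C. Signal scaled to DMSO (basal) and 10 uM staurosporine (100%). Concentration-response fitted with Hill equation for AC50.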

[3] = Cellular Toxicity (caspase-3) NIH 3T3 (AID 666); note: potency is the fitted concentration of half-maximal effect
In short: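 NIH 3T3, 1000 cells/well, 5 hr settle then 16 hr compound at 37°C; Caspase-Glo 3/7, 20 min RT, luminescence. DMSO = basal, 100 uM tamoxifen = 100%. Hill-equation AC50, qHTS.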

[4] = Cellular Toxicity (caspase-3) Renal Proximal Tubule (AID 667);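 note: cells exposed to compound for 16 hours at 37 °C before detection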
In short: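 In qHTS format, rat primary proximal tubule cells seeded at 1000 per well are exposed to compounds for 16 hours at 37 °C. An increase in Caspase-Glo 3/7 luminescence indicates caspase activation.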

[5] = molecular target: Cytochrome P450 3A4 (Homo sapiens) (UniProt P08684); test: qHTS Assay for Activators of Cytochrome P450 3A4 (AID 885); note: nearly all actives have a fitted effect of over 65% in size
Chain of Cytochrome P450 3A4 (Homo sapiens) (P08684 whole entry, looked up): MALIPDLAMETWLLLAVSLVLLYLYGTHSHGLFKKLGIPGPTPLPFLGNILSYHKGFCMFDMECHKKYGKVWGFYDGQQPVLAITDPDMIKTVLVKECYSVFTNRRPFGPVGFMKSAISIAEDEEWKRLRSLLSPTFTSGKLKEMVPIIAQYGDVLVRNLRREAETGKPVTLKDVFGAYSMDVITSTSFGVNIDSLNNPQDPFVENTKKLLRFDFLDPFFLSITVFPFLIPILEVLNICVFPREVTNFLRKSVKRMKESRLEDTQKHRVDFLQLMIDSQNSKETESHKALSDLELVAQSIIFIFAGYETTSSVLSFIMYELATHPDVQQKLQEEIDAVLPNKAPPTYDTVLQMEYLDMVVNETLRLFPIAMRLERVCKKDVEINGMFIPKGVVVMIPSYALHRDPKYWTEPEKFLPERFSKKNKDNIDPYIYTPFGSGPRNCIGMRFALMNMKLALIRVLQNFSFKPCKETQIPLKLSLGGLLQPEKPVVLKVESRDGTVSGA
In short: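 Luminescent readout of luciferin formed from 25 uM Luciferin-PPXE (KM level) by 20 nM CYP3A4 in 200 mM KPO4, with 60 min NADPH-driven reaction at room temperature after 10 min compound exposure. Ketoconazole (57 uM) defined 100% inhibition.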

[6] = molecular target: Guanine nucleotide-binding protein G(i) subunit alpha-1 (Homo sapiens) (UniProt P63096); test: qHTS Assay for Inhibitors of RGS12 GoLoco Motif Activity (Green Fluorophore) (AID 879);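 note: negative values mean loss of peptide binding seen as reduced polarization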
Chain of Guanine nucleotide-binding protein G(i) subunit alpha-1 (Homo sapiens) (P63096 whole entry, looked up): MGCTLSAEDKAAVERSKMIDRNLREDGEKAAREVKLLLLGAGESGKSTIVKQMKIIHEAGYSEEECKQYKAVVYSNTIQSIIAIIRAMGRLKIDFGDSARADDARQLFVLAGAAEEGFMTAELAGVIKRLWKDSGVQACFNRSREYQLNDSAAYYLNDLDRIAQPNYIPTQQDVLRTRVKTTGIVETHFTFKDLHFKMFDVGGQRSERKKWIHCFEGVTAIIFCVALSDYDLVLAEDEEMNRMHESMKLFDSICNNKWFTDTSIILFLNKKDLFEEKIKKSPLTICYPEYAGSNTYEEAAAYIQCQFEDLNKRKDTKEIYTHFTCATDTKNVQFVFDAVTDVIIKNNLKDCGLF
In short: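 A drop in FITC polarization marked displacement of the FITC-tagged RGS12 GoLoco peptide (10 nM) from Gαi1 (50 nM). Compounds were incubated 10 min at room temperature in Tris pH 7.5 buffer containing 150 mM NaCl, 0.1 mM GDP and 0.05% NP40; unlabeled peptide titration served as control.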

[7] = molecular target: Cytochrome P450 2D6 (Homo sapiens) (UniProt P10635); test: qHTS Assay for Inhibitors and Substrates of Cytochrome P450 2D6 (AID 891); note: nearly all actives have a fitted effect of over 60% in size; note: potency is the fitted concentration of half-maximal effect
Chain of Cytochrome P450 2D6 (Homo sapiens) (P10635 whole entry, looked up): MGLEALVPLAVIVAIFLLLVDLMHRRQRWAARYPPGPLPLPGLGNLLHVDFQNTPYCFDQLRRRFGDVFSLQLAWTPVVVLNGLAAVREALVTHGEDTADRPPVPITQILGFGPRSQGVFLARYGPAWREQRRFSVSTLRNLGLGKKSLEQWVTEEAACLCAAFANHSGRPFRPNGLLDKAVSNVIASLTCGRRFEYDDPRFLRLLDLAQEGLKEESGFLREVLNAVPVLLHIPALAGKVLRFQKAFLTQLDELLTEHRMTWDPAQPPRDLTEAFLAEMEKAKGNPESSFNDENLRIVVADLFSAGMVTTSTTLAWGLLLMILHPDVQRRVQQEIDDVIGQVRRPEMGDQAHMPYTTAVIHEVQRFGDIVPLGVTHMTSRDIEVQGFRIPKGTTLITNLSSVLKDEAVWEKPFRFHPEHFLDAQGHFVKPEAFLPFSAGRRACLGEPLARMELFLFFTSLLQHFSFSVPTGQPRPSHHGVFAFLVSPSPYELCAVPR
In short: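 Luminescent read-out of luciferin formed by 5 nM human CYP2D6 demethylating 30 uM Luciferin-ME EGE (Km level) over 60 min at room temperature after NADPH regeneration addition. Data normalized to full inhibition by 1.43 uM quinidine.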

[8] = molecular target: Cytochrome P450 3A4 (Homo sapiens) (UniProt P08684); test: qHTS Assay for Inhibitors and Substrates of Cytochrome P450 3A4 (AID 884); note: nearly all actives have a fitted effect of over 50% in size; note: potency is the fitted concentration of half-maximal effect
In short: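 Luminescent readout of luciferin produced by CYP3A4 (20 nM) dealkylation of Luciferin-PPXE, 25 uM (its KM). NADPH-driven reaction ran 60 min at RT after 10 min compound preincubation; data scaled to 57 uM ketoconazole as 100% inhibition.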

[9] = molecular target: Cytochrome P450 2C9 (Homo sapiens) (UniProt P11712); test: qHTS Assay for Inhibitors and Substrates of Cytochrome P450 2C9 (AID 883); note: nearly all actives have a fitted effect of over 60% in size; note: potency is the fitted concentration of half-maximal effect
Chain of Cytochrome P450 2C9 (Homo sapiens) (P11712 whole entry, looked up): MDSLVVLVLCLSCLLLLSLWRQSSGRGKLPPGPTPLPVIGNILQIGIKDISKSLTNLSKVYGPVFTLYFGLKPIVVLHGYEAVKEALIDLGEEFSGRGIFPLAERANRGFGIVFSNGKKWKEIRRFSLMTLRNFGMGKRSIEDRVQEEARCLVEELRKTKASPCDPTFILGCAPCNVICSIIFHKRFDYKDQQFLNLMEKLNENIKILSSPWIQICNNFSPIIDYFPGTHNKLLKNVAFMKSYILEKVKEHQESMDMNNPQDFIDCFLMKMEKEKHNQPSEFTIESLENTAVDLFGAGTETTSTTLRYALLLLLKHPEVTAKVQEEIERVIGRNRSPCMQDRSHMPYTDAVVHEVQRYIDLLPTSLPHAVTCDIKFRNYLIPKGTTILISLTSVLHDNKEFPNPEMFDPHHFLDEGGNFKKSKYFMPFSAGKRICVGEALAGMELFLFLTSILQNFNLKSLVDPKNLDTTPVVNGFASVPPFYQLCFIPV
In short: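 Luminescent read-out of deoxyluciferin hydroxylation, normalized to 57uM sulphaphenazole (AC100). Reaction: 10nM enzyme, 100uM Luciferin-H (equal to KM), 25mM KPO4, 10 min compound preincubation, then 60 min with NADPH regeneration, both at 37C.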

[10] = qHTS Assay for Identification of Small Molecule Antagonists for NFkB Signaling Pathway (AID 895; active = well fitted inhibition curve with a large enough effect in the signal ratio, with a control signal flat, not every such curve was filed as active; the % refers to the signal ratio; note: potency is the fitted concentration of half-maximal effect)
In short: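 Beta-lactamase reporter read-out (460 and 530 nm emission ratio, 405 nm excitation, 2 hrs substrate loading RT) after 5 hr stimulation with 10 pM TNF alpha in compound-treated NFkB-bla ME-180 cells in low-serum medium.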

Which outcome [1] does the source give for `COc1cccc2c1C(=O)c1c(O)c3c(c(O)c1C2=O)C[C@@](O)(C(=O)CO)C[C@@H]3O[C@H]1C[C@H](N)[C@H](O)[C@H](C)O1` here?
Its outcome is “inactive”.

And the Potency [2]?
Its Potency is 3.16 µM (active).

What about the Potency [3] of the same compound?
The Potency was 0.398 µM (active).

What about the outcome [4] of the same compound?
The outcome was “inactive”.

And the Potency [5]?
Its Potency is “inactive”.

For `Nc1cc(Cl)c(NC2=NCCN2)c(Cl)c1`, which outcome [6] is on record?
The outcome was “inactive”.

What does the source list for `NC(=NCCCCCCN=C(N)/N=C(\N)Nc1ccc(Cl)cc1)/N=C(\N)Nc1ccc(Cl)cc1`?
outcome [1]: inactive; Potency [2]: inactive; Potency [3]: inactive; outcome [4]: inactive; Potency [5]: inactive; Potency [7]: 7.94 µM (active)

Which Potency [2] does the source give for `CC(=O)O[C@]1(C(C)=O)CC[C@H]2[C@@H]3C[C@H](C)C4=CC(=O)CC[C@]4(C)[C@H]3CC[C@@]21C` here?
The Potency was “inactive”.

And the Potency [3]?
The Potency was “inactive”.

And the outcome [4]?
The outcome was “inactive”.

What about the Potency [8] of the same compound?
The Potency was 15.8 µM (active).

And the Potency [5]?
The Potency was “inactive”.

For `Oc1ccc(O)cc1`, which outcome [1] is on record?
Its outcome is “inactive”.

And the Potency [2]?
Its Potency is “inactive”.

And the outcome [4]?
The outcome was “inactive”.

What about the outcome [6] of the same compound?
The outcome was “inactive”.

And the Potency [9]?
The Potency was “inactive”.

What about the Potency [5] of the same compound?
The Potency was “inactive”.

And the Potency [7]?
The Potency was “inactive”.

What about the Potency [10] of the same compound?
The Potency was 10 µM (active).

Which outcome [1] does the source give for `C=C(CC)C(=O)c1ccc(OCC(=O)O)c(Cl)c1Cl` here?
The outcome was “inactive”.

And the Potency [2]?
Its Potency is “inactive”.

What about the Potency [3] of the same compound?
Its Potency is “inactive”.

What about the outcome [4] of the same compound?
Its outcome is “inactive”.

And the Potency [9]?
Its Potency is 0.631 µM (active).

What about the Potency [8] of the same compound?
The Potency was “inactive”.

Which results are given for `CCCCCCc1ccc(O)cc1O`?
outcome [1]: inactive; Potency [2]: inactive; Potency [3]: inactive; outcome [4]: inactive

With `CN1[C@@H]2CC[C@H]1CC(OC(=O)c1c[nH]c3ccccc13)C2` (stereo partly specified) as the compound, how does the outcome [6] read?
Its outcome is “inactive”.

Which outcome [1] does the source give for `Cc1c2oc3c(C)ccc(C(=O)N[C@@H]4C(=O)N[C@H](C(C)C)C(=O)N5CCC[C@H]5C(=O)N(C)CC(=O)N(C)[C@@H](C(C)C)C(=O)O[C@@H]4C)c3nc-2c(C(=O)N[C@@H]2C(=O)N[C@H](C(C)C)C(=O)N3CCC[C@H]3C(=O)N(C)CC(=O)N(C)[C@@H](C(C)C)C(=O)O[C@@H]2C)c(N)c1=O` (I: T[dV]P[Sar][NMeV] / II: T[dV]P[Sar][NMeV]; ester I:1-I:C, II:1-II:C; linker I:N-II:N via Actinocin(9to1)) here?
Its outcome is “inactive”.

And the Potency [2]?
Its Potency is 0.00794 µM (active).

And the Potency [3]?
Its Potency is 0.0251 µM (active).

And the Potency [5]?
The Potency was “inactive”.

Which outcome [1] does the source give for `O=c1ccc2ccccc2o1` here?
The outcome was “inactive”.

What about the Potency [2] of the same compound?
The Potency was “inactive”.

What about the Potency [3] of the same compound?
The Potency was “inactive”.

And the outcome [4]?
Its outcome is “inactive”.

What about the Potency [8] of the same compound?
Its Potency is “inactive”.

Which results are given for `Nc1ccc(C(=O)O)cc1`?
outcome [1]: inactive; Potency [2]: inactive; Potency [3]: inactive; outcome [4]: inactive; Potency [8]: inactive

What does the source list for `CC(O)C(=O)O` (stereo unspecified)?
outcome [1]: inactive; Potency [2]: inactive; Potency [3]: inactive; outcome [4]: inactive; Potency [8]: inactive

What does the source list for `CC/C(=C(/CC)c1ccc(O)cc1)c1ccc(O)cc1`?
outcome [1]: inactive; Potency [2]: inactive; Potency [3]: inactive; outcome [4]: inactive

What does the source list for `O=C1OC(c2ccc(O)cc2)(c2ccc(O)cc2)c2ccccc21`?
outcome [1]: inactive; Potency [2]: inactive; Potency [3]: inactive; outcome [4]: inactive; Potency [5]: inactive

For `COC1=CC(=O)C[C@@H](C)[C@]12Oc1c(Cl)c(OC)cc(OC)c1C2=O`, which outcome [1] is on record?
Its outcome is “inactive”.

And the Potency [2]?
The Potency was “inactive”.

And the Potency [3]?
The Potency was “inactive”.

What about the outcome [4] of the same compound?
Its outcome is “inactive”.

Which Potency [2] does the source give for `Oc1c(Cl)cc(Cl)cc1Sc1cc(Cl)cc(Cl)c1O` here?
The Potency was “inactive”.

What about the Potency [3] of the same compound?
Its Potency is “inactive”.

What about the outcome [4] of the same compound?
Its outcome is “inactive”.

And the Potency [5]?
Its Potency is “inactive”.

Which results are given for `Oc1c(I)cc(Cl)c2cccnc12`?
outcome [1]: inactive; Potency [2]: inactive; Potency [3]: 12.6 µM (active); outcome [4]: inactive

What does the source list for `O=C(O)CCCCC(=O)O`?
outcome [1]: inactive; Potency [2]: inactive; Potency [3]: inactive; outcome [4]: inactive; Potency [8]: inactive

With `C[C@]12CC[C@@H]3c4ccc(O)cc4CC[C@H]3[C@@H]1CC[C@@H]2O` as the compound, how does the outcome [1] read?
The outcome was “inactive”.

And the Potency [2]?
The Potency was “inactive”.

What about the Potency [3] of the same compound?
Its Potency is “inactive”.

And the outcome [4]?
The outcome was “inactive”.

And the outcome [6]?
The outcome was “inactive”.

And the Potency [8]?
The Potency was “inactive”.

For `CN(C)/N=N/c1nc[nH]c1C(N)=O`, which outcome [1] is on record?
Its outcome is “inactive”.

What about the Potency [2] of the same compound?
Its Potency is “inactive”.

What about the Potency [3] of the same compound?
The Potency was “inactive”.

And the outcome [4]?
Its outcome is “inactive”.

And the Potency [8]?
The Potency was “inactive”.

With `C[N+]1(CCCCC[N+]2(C)CCCC2)CCCC1` as the compound, how does the outcome [6] read?
Its outcome is “inactive”.

Which outcome [1] does the source give for `CC(=O)Oc1ccc(C(c2ccc(OC(C)=O)cc2)c2ccccn2)cc1` here?
The outcome was “inactive”.

What about the Potency [2] of the same compound?
The Potency was “inactive”.

What about the Potency [3] of the same compound?
The Potency was “inactive”.

What about the outcome [4] of the same compound?
Its outcome is “inactive”.

What about the Potency [5] of the same compound?
Its Potency is “inactive”.

With `C=CCc1ccc(O)c(OC)c1` as the compound, how does the outcome [1] read?
Its outcome is “inactive”.

And the Potency [2]?
The Potency was “inactive”.

What about the Potency [3] of the same compound?
The Potency was “inactive”.

What about the outcome [4] of the same compound?
Its outcome is “inactive”.

Which results are given for `COc1cccc2c1C(=O)c1c(O)c3c(c(O)c1C2=O)C[C@@](O)(C(C)=O)C[C@@H]3O[C@H]1C[C@H](N)[C@H](O)[C@H](C)O1`?
Potency [2]: 3.98 µM (active); Potency [3]: 31.6 µM (active); Potency [5]: inactive; Potency [7]: inactive

With `CC(C)COC(=O)OCN1C(=O)CN(CCN2CC(=O)N(COC(=O)OCC(C)C)C(=O)C2)CC1=O` as the compound, how does the outcome [6] read?
Its outcome is “inactive”.

With `Oc1ccc(Cl)cc1Sc1cc(Cl)ccc1O` as the compound, how does the outcome [1] read?
The outcome was “inactive”.

What about the Potency [2] of the same compound?
Its Potency is “inactive”.

What about the Potency [3] of the same compound?
The Potency was “inactive”.

What about the outcome [4] of the same compound?
The outcome was “inactive”.

Which outcome [6] does the source give for `CN1CCC[C@@H]1c1cccnc1` here?
The outcome was “inactive”.

For `COc1cc(NS(C)(=O)=O)ccc1Nc1c2ccccc2nc2ccccc12`, which outcome [6] is on record?
Its outcome is “inactive”.

What about the Potency [9] of the same compound?
The Potency was “inactive”.

And the Potency [5]?
Its Potency is “inactive”.

Which outcome [6] does the source give for `Oc1cc(O)c2c(c1)O[C@H](c1ccc(O)c(O)c1)[C@H](O)C2` here?
Its outcome is “inactive”.

And the Potency [5]?
The Potency was “inactive”.

What does the source list for `O=C1CCC(c2ccc(-n3ccnc3)cc2)=NN1`?
outcome [6]: inactive; Potency [8]: 1.58 µM (active); Potency [5]: inactive; Potency [7]: 2.51 µM (active)
